From PubChem
This is a sample that favours compounds with a hit; in the whole collection about 4.1% have one here.
DAX1 inh-1 = DAX1 (NR0B1) inhibitors on StAR promoter, primary screen, cell-based, luminescence, SF-1 (NR5A1), full-length DAX-1. AID 652010, 2013. HEK293T StAR-luciferase reporter, SF-1/DAX-1 repression relief. 370,000 tested, 1.1% active. inhibition, % at 6.8 µM;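 active = inhibition above the mean over all tested compounds plus 3 SD, cut at about 3.6% in these data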;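 note: higher inhibition means more luminescence from relief of DAX-1 repression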
hgDAF12 agonist = H. glycines DAF-12 receptor agonists, primary screen, cell-based, luminescence, HEK293, GAL4 fusion, UAS-luciferase | Nuclear hormone receptor DAF-12 (Heterodera glycines), GAL4 fusion | HEK293 GAL4-hgDAF12 UAS-luciferase reporter, agonist luminescence; normalized to butyrate control | activation, % at 6.8 µM | 370,000 tested, 1.8% active | AID 687014, 2013;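 active = activation above a cutoff set at the mean of all screened compounds plus 3 SD, cut at about 10% in these data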
hcDAF-12 act = H. contortus DAF-12 nuclear receptor activators, primary screen, cell-based, luminescence, HEK293, lit1-tk-luc reporter; AID 652067, 2013; 370,000 tested, 1.4% active; activation, % at 6.8 µM; HEK293 hcDAF-12 lit1-tk-luc reporter; 0% DMSO, 100% Δ7-dafachronic acid;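 active = activation above the mean of all tested compounds plus 3 SD, cut at about 5.5% in these data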
DAX1 inh-2 = DAX1 (NR0B1) inhibitors, primary screen, cell-based, HEK293, Gal4-DAX1, luciferase luminescence | Nuclear receptor subfamily 0 group B member 1 (Homo sapiens), P51843 | inhibition, % at 6.75 µM | HEK293 Gal4-DAX1 luciferase reporter | AID 504766, 2011 | 340,000 tested, 0.99% active;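 active = inhibition above the mean over all tested compounds plus 3 SD, cut at about 4.2% in these data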;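 note: inhibition shows as a rise in luminescence from relieved DAX1 repression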
Target sequence (P51843 207-470 limits assumed): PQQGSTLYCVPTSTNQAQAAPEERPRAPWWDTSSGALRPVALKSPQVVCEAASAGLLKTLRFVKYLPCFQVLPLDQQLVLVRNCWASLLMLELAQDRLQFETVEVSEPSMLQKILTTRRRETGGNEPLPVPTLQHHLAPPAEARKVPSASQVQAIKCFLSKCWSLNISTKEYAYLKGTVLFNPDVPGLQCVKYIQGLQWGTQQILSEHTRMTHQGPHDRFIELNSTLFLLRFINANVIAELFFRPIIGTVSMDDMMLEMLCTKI
ssDAF-12 act = S. stercoralis DAF-12 nuclear receptor activators, primary screen, cell-based, luminescence, HEK293, GRIP1 co-expression, lit1-tk-luc; Nuclear hormone receptor DAF-12 (Strongyloides stercoralis); HEK293 ssDAF-12/GRIP1 lit1-tk-luc reporter; % of 3 µM dafachronic acid response; activation, % at 6.8 µM; 370,000 tested, 1% active;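 active = activation above the mean over all tested compounds plus 3 SD, cut at about 0.9% in these data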
Numbers stand for hits; - = inactive; . = no result given.

SMILES	DAX1 inh-1	hgDAF12 agonist	hcDAF-12 act	DAX1 inh-2	ssDAF-12 act
S=C(NCCc1ccccc1)NC1CCCCCC1	-	10.9	-	-	-
CN(C)S(=O)(=O)c1cccc(-c2nn(-c3ccccc3)cc2/C=C(\C#N)c2nc3ccccc3[nH]2)c1	-	-	-	-	-
COC(=O)C1CN(Cc2ccccc2)CCS(=O)(=O)N1Cc1ccccc1F (centres undefined)	-	-	-	.	-
COc1cccc(-c2cc(C(=O)N3CCN(c4ccc(F)cc4)CC3)no2)c1	-	-	-	-	-
c1ccc(-c2nc3ccccc3[nH]2)nc1	-	-	-	-	1.3
CN(C)/C=N/c1ncc(C(=O)c2ccccc2)s1	-	-	-	-	-
COC(=O)c1cc(S(=O)(=O)N2CCCN(C(C)=O)CC2)cn1C	-	-	-	.	-
S=C(SCc1c(Cl)cccc1Cl)N1CCSCC1	-	-	-	.	-
COc1ccc(/C(C)=N/NC(=O)Cn2nc([N+](=O)[O-])cc2C)cc1	-	-	-	4.5	-
Cc1cc(OCC(=O)N(C)Cc2ccccc2)ccc1Br	-	-	-	-	-
Cc1c(C)n(Cc2ccc(-c3ccccc3C(=O)O)cc2)c2ccc(C(=O)N[C@@H](C)c3ccc(Br)cc3)cc12	-	-	-	.	-
Nc1ccccc1-c1nc2ccccc2[nH]1	4.0	11	-	-	-
O=C(OC(c1ccccc1)c1nccc2ccccc12)c1ccccc1 (centres undefined)	-	-	-	-	-
CCCC/C=C1/C(c2ccccc2)N(Cc2ccc(OC)cc2OC)C2=NC(c3ccccc3)CC(=O)N21 (centres undefined)	.	-	-	.	-
O=C1OCC2=C1C(c1ccccc1)CC(=O)N2c1ccc(F)cc1 (centres undefined)	-	11.7	-	-	-
Cc1ccc(C2CCN(C(=S)NC(C)(C)C)C2)cc1 (centres undefined)	-	-	-	5.6	-
COc1cnc(-c2ccccn2)[nH]c1=O	-	-	-	-	-
COC(=O)[C@]12C[C@H](CC(=O)NCc3ccc(C)o3)C(=O)N(CCc3ccc(OC)c(OC)c3)C1=C[C@H](COCc1ccccc1)O[C@@H]2C	-	-	-	.	-
O=C(N/N=C/c1ccc(OCC(=O)N2CCCCC2)cc1)c1ccccc1O	-	-	-	-	1.7
Cc1c(/C=C/C(=O)c2ccccc2O)cnn1C	-	13	-	4.5	-
CN(Cc1ccc(F)cc1)C(=O)c1cccc2c1C(=O)N(Cc1cccnc1)C2	-	-	-	.	-
O=C(/C=C/c1ccc(-c2ccccc2[N+](=O)[O-])o1)c1ccccc1	-	-	-	-	-
Nc1c(Br)cc2c([nH]c(=O)c3ccccc32)c1Br	-	-	6.3	-	2.4
C/C=C(/CCC1NCCc2c1[nH]c1ccccc21)[Si](C)(C)C (centres undefined)	-	-	-	-	1.3
COc1ccc(-c2csc(NC(=O)COC(=O)c3ccco3)n2)cc1	-	11.3	-	-	-
SMILES	DAX1 inh-1	hgDAF12 agonist	hcDAF-12 act	DAX1 inh-2	ssDAF-12 act
COC(=O)[C@@H](C)NC(=O)c1ccc2oc(CCc3ccccc3)nc2c1	-	11.2	-	-	-
CCOc1ccc(C(=O)N/N=C/c2ccccc2[N+](=O)[O-])cc1	-	10	-	-	-
O=C(NCC(c1ccco1)N1CCCCC1)c1cc2c(s1)CCCC2 (centres undefined)	4.2	-	-	-	-
COc1ccccc1/C=C/C(=O)NCCC1=CCCCC1	-	12	-	-	-
O=C(CSc1nnc(-c2ccccc2F)n1Cc1ccco1)Nc1ccccc1-c1ccccc1	-	-	-	.	-
Cc1nnc(N2CCOCC2)c2nn(-c3ccccc3)c(C)c12	-	-	-	-	-
O=c1cc(-c2ccccc2)nc2n1Cc1ccccc1-2	-	-	-	-	-
O=C(Nc1nc2ccccc2s1)c1cc2c(s1)-c1ccccc1OC2	-	-	-	-	-
O=C(Cc1ccccc1[N+](=O)[O-])N1CCc2ccccc2C1	-	10.9	-	-	1.1
CCOC(=O)/C=C(\C)Sc1cc(O)c2ccccc2c1O	-	-	5.8	-	-
COCCN(CC1CCCN(C2Cc3ccccc3C2)C1)C(=O)c1cccs1 (centres undefined)	-	-	-	-	-
COc1cc(OC)c(C(=O)NCC(c2cccs2)N(C)C)cc1OC (centres undefined)	.	.	.	-	.
CCc1nnc(NC(=O)c2sc3nc4c(cc3c2N)CCCCCC4)s1	-	-	-	-	-
C/C(=N\Nc1nc2ccccc2[nH]1)c1ccc(N2CCOCC2)cc1	3.9	-	-	-	-
COC(=O)c1ccc(-c2ccc3c(c2)[C@]2(CCC[C@@H](O)[C@@H]2NC(=O)CCc2ccccc2)C(=O)N3Cc2ccccc2)cc1	-	-	-	.	-
N/C(=N\OC(=O)c1ccc(Br)cc1)c1ccccc1	-	12	-	-	-
COCCCNC(=S)NNC(=O)C1CC1c1ccc(C(C)(C)C)cc1 (centres undefined)	-	-	-	5.2	-
COc1ccc(/C=C/C2=CC(C)(C)NC(=S)N2)cc1OC	-	-	-	-	-
CCC1(c2ccc(Cl)cc2)NC(=S)N(c2ccccc2)N1 (centres undefined)	-	-	5.7	-	-
Clc1ccc2nc(CSc3nc4ccccc4o3)cn2c1	-	-	-	-	-
CCOC(=O)[C@@]12CN(C(=O)OC(C)(C)C)CC=C1N(Cc1ccc(OC)cc1)C(=O)[C@H]2CC(=O)NCCCCc1ccccc1	-	-	-	.	-
CCCCNC(=O)CSc1nc2ccsc2c(=O)n1CCCC(=O)NCCc1ccc(S(N)(=O)=O)cc1	-	-	-	6.1	-
CC(NC(=O)NC(=O)c1ccc(Cl)cc1)c1ccccc1 (centres undefined)	-	-	-	-	-
O/N=C\c1ccc2noc(-c3ccc(Cl)cc3)c2c1	-	-	-	-	-
COc1ccc(NC(=S)N2CCN(Cc3cccc(F)c3)CC2)c(OC)c1	-	-	-	5.0	-
C#CCNC(=O)C[C@H]1C[C@@]2(C(=O)OC)C(=C[C@H](C3CCCC3)O[C@@H]2C)N(Cc2ccc(Cl)cc2Cl)C1=O	-	-	-	.	-
O=C(COC(=O)c1ccc2ccccc2n1)c1ccccc1	-	-	-	-	1.3
Cc1ccnc(NC(=O)c2cccc(NC(=O)c3ccccc3C)c2)c1	-	-	-	-	-
